Records with an inconclusive call do not appear. Active and inactive are the calls of the source. Unless noted, the call rests on the fitted dose curve.
Tests used:
[1] = Nuclear factor erythroid 2-related factor 2/antioxidant responsive element (Nrf2/ARE) small molecule agonists: qHTS cell viability counter screen in human keratinocytes (AID 1919968; active means well fitted curve in the direction sought with a large enough effect in the repeat runs; an effect the other way counts as inactive or inconclusive; further: nearly all actives have a fitted effect of over 55% in size)
Summary of the method: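 In human HaCaT keratinocytes stably expressing an ARE-driven luciferase, compound exposure lasted 23 h at 37 C under 5% CO2. Viable cells are quantified with a protease-based fluorogenic reagent (CellTiter-Fluor) read 1 h after addition.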

[2] = molecular target: KiSS-1 receptor (Homo sapiens) (UniProt Q969F8); assay: Human kisspeptin (KISS1R) small molecule agonists, calcium flux assay in KISS1R-HEK293 cells (AID 1920064; active means well fitted curve in the direction sought with a large enough effect in the repeat runs; an effect the other way counts as inactive or inconclusive)
Summary of the method: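 Concentration-response testing used 15 concentrations in triplicate on human KISS1R-expressing HEK293 cells. Calcium-dependent fluorescence (Ex/Em 480/540) was followed kinetically for 3 min after compound transfer.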

[3] = G protein-coupled receptor (GPCR) small molecule agonists, calcium flux assay: HEK293 wild type cell line counter screen (AID 1920065)
Summary of the method: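 Fluorescence intensity signals activation. After overnight (18 h) culture and a 1 h calcium dye load at 37 C, compounds are added by pin tool and the plate read at 480/540 nm for 3 min in 1 s steps.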

[4] = p53 small molecule agonists, cell-based qHTS assay with human liver microsomes (AID 1963577);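 further: p53 response element beta-lactamase reporter cells with liver microsomes plus NADPH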
Summary of the method: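 p53RE-bla cells; 5 h settle, 37 C/5% CO2; cpd + HLM 0.5 mg/mL + NADPH 0.5 mg/mL (final); 16 h 37 C; LiveBLAzer 2 h RT dark; fluorescence readout.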

[5] = p53 small molecule agonists, cell-based qHTS assay with rat liver microsomes (AID 1963578)
Summary of the method: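 Rat liver microsome activation: microsomes 0.5 mg/mL, NADPH 0.5 mg/mL final; p53RE-bla cells, 16 h 37 C; LiveBLAzer readout, 2 h RT dark.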

[6] = p53 small molecule agonists, cell-based qHTS assay with human liver microsomes: qHTS cell viability counter screen (AID 1963579); further: nearly all actives have a fitted effect of over 45% in size
Summary of the method: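 Luminescent CellTiter-Glo read-out, 30 min at room temperature, gauged cytotoxicity in p53RE-bla cells exposed 16 h at 37 C to DMSO-dissolved compounds with metabolic activation by human liver microsomes and NADPH, each 0.5 mg/mL final.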

[7] = p53 small molecule agonists, cell-based qHTS assay with rat liver microsomes: qHTS cell viability counter screen (AID 1963580); further: nearly all actives have a fitted effect of over 45% in size
Summary of the method: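 Cytotoxicity counter screen: intracellular ATP read by CellTiter-Glo luminescence in the p53 reporter wells. HCT-116 p53RE-bla cells were treated for 16 h at 37 C alongside rat liver microsomes and NADPH, each 0.5 mg/mL final.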

[8] = p53 small molecule agonists, cell-based qHTS assay: qHTS cell viability counter screen (AID 1963581); further: nearly all actives have a fitted effect of over 45% in size
Summary of the method: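 Luminescence from CellTiter-Glo, reflecting ATP content, serves as the cytotoxicity measure; it is taken after the 2 h reporter substrate step in HCT-116 p53RE-bla cells dosed for 16 h at 37 C.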

[9] = p53 small molecule agonists, cell-based qHTS assay (AID 1963582; active means well fitted activation curve with a large enough effect in the signal ratio in the repeat runs, not every such curve was filed as active; the % refers to the signal ratio)
Summary of the method: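 After plating, p53RE-bla cells sat 5 h in the incubator; compounds or DMSO vehicle were pinned in; a 16 h incubation at 37 C followed; FRET substrate was added and, 2 h later at RT, fluorescence was measured.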

[10] = molecular target: 5-hydroxytryptamine receptor 2A (Homo sapiens) (UniProt P28223); assay: 5-hydroxytryptamine receptor 2A (HTR2A) small molecule antagonists, cell-based qHTS assay (AID 1963586); further: nearly all actives have a fitted effect of over 45% in size
Summary of the method: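 CHO cells stably expressing human HTR2A were plated for 18 h at 37 C, then loaded with calcium dye for 1 h. Compounds were preincubated 5 min at room temperature before DOI (4 nM solution) was added. Kinetic fluorescence was read for 3 min.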

[11] = molecular target: 5-hydroxytryptamine receptor 2A (Homo sapiens) (UniProt P28223); assay: 5-hydroxytryptamine receptor 2A (HTR2A) small molecule agonists, cell-based qHTS assay (AID 1963587); further: nearly all actives have a fitted effect of over 30% in size
Summary of the method: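 Kinetic calcium-flux fluorescence (2 min, 1 sec intervals) after compound addition in agonist mode. HTR2A-CHO cells were cultured 18 h, then dye-loaded 1 h at 37 C.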

[12] = molecular target: Muscarinic acetylcholine receptor M1 (Homo sapiens) (UniProt P11229); assay: Cholinergic receptor muscarinic 1 (CHRM1) small molecule antagonists, cell-based qHTS assay (AID 1963588); further: nearly all actives have a fitted effect of over 40% in size; further: potency means the concentration at half of the fitted maximal effect
Summary of the method: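 Compounds were tested at 15 concentrations in three independent runs. Dye-loaded CHRM1-CHO cells were exposed 5 min at room temperature before stimulation by acetylcholine added at 50nM. Intracellular calcium was read kinetically on FDSS for 3 min.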

[13] = molecular target: Muscarinic acetylcholine receptor M1 (Homo sapiens) (UniProt P11229); assay: Cholinergic receptor muscarinic 1 (CHRM1) small molecule agonists, cell-based qHTS assay (AID 1963589); further: nearly all actives have a fitted effect of over 35% in size
Summary of the method: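 Fluorescent calcium dye reports M1 activation in stably transfected CHO cells. Compounds, 15 concentrations, added after 1 h dye loading at 37 C; kinetic reading at 1 sec intervals.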

[14] = cAMP Responsive Elements (CRE) small molecule agonists, cell-based qHTS assay (AID 1963590)
Summary of the method: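 Compound exposure lasted 3 h at 37 C/5% CO2 in CRE-bla HEK 293T cells grown in assay medium with 10% dialyzed FBS and 25 mM HEPES. Reporter signal came from LiveBLAzer B/G FRET substrate, 2 h, room temperature.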

[15] = cAMP Responsive Elements (CRE) small molecule antagonists, cell-based qHTS assay (AID 1963591; active means well fitted inhibition curve with a large enough effect in the signal ratio in the repeat runs, not every such curve was filed as active; the % refers to the signal ratio)
Summary of the method: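 Stimulation used NKH477 at a final 0.25 uM for 3 h in compound-treated CRE-bla HEK293T cells, seeded 18 h beforehand. Reporter activity was measured with LiveBLAzer B/G FRET substrate after 2 h at room temperature.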

[16] = molecular target: Beta-2 adrenergic receptor (Homo sapiens) (UniProt P07550); assay: Adrenergic beta2 receptor (ADRB2) small molecule antagonists, cell-based qHTS assay (AID 1963592); further: series mostly up to about 92 µM; nearly all actives have a fitted effect of over 50% in size
Summary of the method: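 Assay format: CHO-ADRB2 cells, 18-20hr seeding at 37C/5% CO2, then compound plus 1nM isoproterenol agonist mix for 0.5hr RT. Homogeneous time-resolved fluorescence cAMP detection after 1hr, expressed as 665/615 nm ratio.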

[17] = molecular target: D(2) dopamine receptor (Homo sapiens) (UniProt P14416); assay: Dopamine D2 receptor (DRD2) small molecule antagonists, cell-based qHTS assay (AID 1963595; active means well fitted inhibition curve with a large enough effect in the signal ratio in the repeat runs, with a control signal flat; the % refers to the signal ratio)
Summary of the method: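 HTRF cAMP read-out at 665 and 620 nm emission (340 nm excitation). Antagonist mode: compounds were tested against 12 nM quinpirole in DRD2-HEK293 cells, with 200 nM NKH477 raising cAMP and 0.1 mM Ro20-1724 blocking its breakdown.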

[18] = Nuclear factor erythroid 2-related factor 2/antioxidant responsive element (Nrf2/ARE) small molecule agonists: luciferase reporter gene qHTS assay in human keratinocytes (AID 1919969); further: nearly all actives have a fitted effect of over 35% in size
[19] = molecular target: Beta-2 adrenergic receptor (Homo sapiens) (UniProt P07550); assay: Adrenergic beta2 receptor (ADRB2) small molecule agonists, cell-based qHTS assay (AID 1963593);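 further: CHO cells stably overexpressing human ADRB2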
Summary of the method: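 CHO cells stably over-expressing ADRB2 were plated overnight at 37C, then dosed with compounds plus a stimulation mix containing 100uM IBMX and 25uM Ro-20-1724 for 0.5hr at room temperature. cAMP was measured by HTRF competition, 1hr.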

[20] = molecular target: D(2) dopamine receptor (Homo sapiens) (UniProt P14416); assay: Dopamine D2 receptor (DRD2) small molecule agonists, cell-based qHTS assay (AID 1963594); further: nearly all actives have a fitted effect of over 35% in size
Summary of the method: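 cAMP accumulation in DRD2-HEK293 cells measured by HTRF after 1 h detection; compounds added 10 min before NKH477 (200nM […]) forskolin-analogue stimulation, 30 min at room temperature, with Ro20-1724 present at 0.1 mM final.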

Measured: Potency

Muscarinic acetylcholine receptor M1 (Homo sapiens), sequence (P11229 whole entry, looked up): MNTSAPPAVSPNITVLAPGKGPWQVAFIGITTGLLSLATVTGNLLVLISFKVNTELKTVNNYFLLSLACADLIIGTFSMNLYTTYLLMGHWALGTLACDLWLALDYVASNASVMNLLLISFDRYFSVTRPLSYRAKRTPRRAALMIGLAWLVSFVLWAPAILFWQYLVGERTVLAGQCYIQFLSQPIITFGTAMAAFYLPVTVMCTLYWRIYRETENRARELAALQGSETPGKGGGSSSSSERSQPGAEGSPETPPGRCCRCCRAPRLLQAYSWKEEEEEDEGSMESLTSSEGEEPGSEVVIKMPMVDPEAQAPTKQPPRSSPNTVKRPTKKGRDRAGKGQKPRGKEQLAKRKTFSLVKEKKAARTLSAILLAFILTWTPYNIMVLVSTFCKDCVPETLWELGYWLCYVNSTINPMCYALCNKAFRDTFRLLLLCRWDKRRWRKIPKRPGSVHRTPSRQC
KiSS-1 receptor (Homo sapiens), sequence (Q969F8 whole entry, looked up): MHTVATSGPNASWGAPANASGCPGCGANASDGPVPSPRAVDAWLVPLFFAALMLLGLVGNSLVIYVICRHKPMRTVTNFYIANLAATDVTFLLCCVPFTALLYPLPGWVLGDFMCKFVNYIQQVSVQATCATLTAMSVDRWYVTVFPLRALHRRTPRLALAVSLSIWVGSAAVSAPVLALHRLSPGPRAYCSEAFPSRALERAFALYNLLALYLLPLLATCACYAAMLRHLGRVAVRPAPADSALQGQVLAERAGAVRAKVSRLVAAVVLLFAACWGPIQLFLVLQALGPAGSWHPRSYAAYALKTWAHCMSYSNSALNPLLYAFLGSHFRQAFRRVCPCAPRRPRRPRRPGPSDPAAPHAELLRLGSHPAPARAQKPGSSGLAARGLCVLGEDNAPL
Beta-2 adrenergic receptor (Homo sapiens), sequence (P07550 whole entry, looked up): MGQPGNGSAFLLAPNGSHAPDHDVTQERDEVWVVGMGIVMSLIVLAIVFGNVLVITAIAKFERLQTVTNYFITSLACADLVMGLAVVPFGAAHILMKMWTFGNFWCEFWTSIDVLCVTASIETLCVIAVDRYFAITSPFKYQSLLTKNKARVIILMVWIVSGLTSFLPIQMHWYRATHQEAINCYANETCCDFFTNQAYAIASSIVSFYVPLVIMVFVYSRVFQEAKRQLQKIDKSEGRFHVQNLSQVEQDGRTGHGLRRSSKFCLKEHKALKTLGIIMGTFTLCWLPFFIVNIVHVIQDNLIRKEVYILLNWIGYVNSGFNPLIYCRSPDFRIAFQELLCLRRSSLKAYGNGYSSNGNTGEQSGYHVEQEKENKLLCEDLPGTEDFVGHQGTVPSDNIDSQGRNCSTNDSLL
D(2) dopamine receptor (Homo sapiens), sequence (P14416 whole entry, looked up): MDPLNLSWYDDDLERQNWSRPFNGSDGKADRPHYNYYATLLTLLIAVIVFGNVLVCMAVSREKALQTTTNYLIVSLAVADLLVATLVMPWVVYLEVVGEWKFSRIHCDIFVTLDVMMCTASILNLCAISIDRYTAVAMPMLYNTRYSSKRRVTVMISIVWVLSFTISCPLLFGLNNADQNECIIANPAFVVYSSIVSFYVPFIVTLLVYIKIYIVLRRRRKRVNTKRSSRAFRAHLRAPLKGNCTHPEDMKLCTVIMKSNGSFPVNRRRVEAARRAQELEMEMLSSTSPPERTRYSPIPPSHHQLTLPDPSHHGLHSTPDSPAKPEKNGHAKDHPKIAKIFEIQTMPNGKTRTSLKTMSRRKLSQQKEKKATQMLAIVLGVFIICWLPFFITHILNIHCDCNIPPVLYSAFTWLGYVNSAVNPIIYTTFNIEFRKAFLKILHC
5-hydroxytryptamine receptor 2A (Homo sapiens), sequence (P28223 whole entry, looked up): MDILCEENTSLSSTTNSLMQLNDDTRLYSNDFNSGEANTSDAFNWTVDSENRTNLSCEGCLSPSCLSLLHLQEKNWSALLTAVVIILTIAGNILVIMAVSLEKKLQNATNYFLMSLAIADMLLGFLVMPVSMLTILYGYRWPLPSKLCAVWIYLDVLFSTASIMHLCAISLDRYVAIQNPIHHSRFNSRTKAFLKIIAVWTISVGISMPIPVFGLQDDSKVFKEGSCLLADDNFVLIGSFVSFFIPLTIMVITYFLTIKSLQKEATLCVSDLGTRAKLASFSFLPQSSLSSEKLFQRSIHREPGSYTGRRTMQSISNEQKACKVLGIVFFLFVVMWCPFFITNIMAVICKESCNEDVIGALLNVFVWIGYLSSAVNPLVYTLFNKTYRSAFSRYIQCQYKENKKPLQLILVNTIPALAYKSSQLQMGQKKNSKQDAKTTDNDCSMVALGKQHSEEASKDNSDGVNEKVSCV

CN1C(=O)c2ccc([N+](=O)[O-])cc2C1=O
not listed: [18] | [19] | [20]
inactive: all other assays above

CCn1ccnc1CC1COc2ccccc2O1 (stereo not given)
not listed: [18] | [19] | [20]
inactive: all other assays above

Nc1ccc(C(=O)N2CC3CC(CN(Cc4ccccc4)C3)C2)cc1
active: [12] 1830 nM
not listed: [14] | [15] | [18] | [19] | [20]
inactive: all other assays above

O=C(O)c1ccc2cc(O)ccc2c1
not listed: [2] | [4] | [14] | [15]
inactive: all other assays above

O=C(O)c1cc(Cl)cc(Cl)c1
not listed: [14] | [15] | [18] | [19]
inactive: all other assays above

COC(C)(OC)OC
not listed: [15] | [16] | [17] | [18] | [19]
inactive: all other assays above

O=c1c(O)c(-c2ccc(O)cc2O)oc2cc(O)cc(O)c12
not listed: [2] | [6] | [14] | [15] | [17] | [20]
inactive: all other assays above

From PubChem BioAssay (Tox21)
